Screens: PubChem, The Scripps Research Institute Molecular Screening Center
ASK1 inh = inhibitors of human ASK1 kinase | actives 0.99% (n = 22,000) | inhibition, % at 7.44 µM | Q99683 | AlphaScreen MKK6 phosphorylation by ASK1, luminescence; in the data active = inhibition above about 35%;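 also: 0% = median of compound wells and 100% = no enzyme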
ULK1 inh = inhibitors of human ULK1 kinase; actives 1.9% (n = 30,000); AlphaScreen Atg13 phosphorylation by ULK1, luminescence; inhibition, % at 5.96 µM; in the data active = inhibition above about 43%;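 also: 0% = median of compound wells and 100% = no enzyme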
Numbers without * were called inactive; · = no result shown; ! = a repeat was not active. Hits are enriched below; roughly 2.4% of the tested compounds scored in any of these assays.

SMILES	ASK1 inh	ULK1 inh
Cc1cc(C)cc(N(CC(=O)N2CCN(C)CC2)S(C)(=O)=O)c1	·	0
CC(=O)Nc1ccc(Nc2nc(-c3cccc(C(C)=O)c3)nc3c2ncn3C(C)C)cc1	18	34
CNC(=O)c1ccccc1Nc1cc(Nc2ccc(C(=O)N3CCOCC3)cn2)ncc1C(F)(F)F	8	86*
Cc1n[nH]c(C)c1-c1ccc2cnc(Nc3ccc(-n4cnc(N5CCOCC5)n4)cc3)nc2c1	-51	-7
Cn1cc(-c2ccc3cnc(Nc4ccc(-n5ccnc5)cc4)nc3c2)cn1	-4	88*
COc1ccc(CCNC(=O)c2ccnc(-c3ccc(N4CCN(C)CC4)cc3)c2)cc1	-7	-2
CNS(=O)(=O)c1ccccc1Nc1cc(Nc2ccc(N3CCCC3=O)cc2)ncc1C(F)(F)F	-6	50*
NC(CO)C(=O)O (stereo not drawn)	·	2
COc1ccc(CCNC(=O)c2ccnc(-c3ccc(C(=O)N4CCN(C)CC4)cc3)c2)cc1	15	-7
c1cc(Nc2nc(NC3CC3)c3[nH]cnc3n2)ccn1	-24	52*
Cn1cc(-c2nc(Nc3ccc(-n4cnc(N5CCOCC5)n4)cc3)ncc2Br)cn1	-57	61*
O=C(NC1CC1)c1csc(Oc2ccccc2)n1	-8	3
c1ccc(Nc2nc(Nc3ccc(-n4ccnc4)cc3)nc3nc[nH]c23)cc1	-9	24
CC(=O)c1cccc(-c2nc(NCc3ccccc3)c3[nH]cnc3n2)c1	-1	-2
c1ccc(Nc2cc(Nc3ccncc3)ncn2)cc1	20	61*
COc1cc(Nc2nc3ncnc(NCc4cccnc4)c3[nH]2)cc(OC)c1OC	-19	29
COC(=O)[C@@H](N)Cc1ccc(O)c(O)c1	·	14
COc1cnc(Nc2ccc(N3CCOCC3)cc2)nc1Nc1ccc(N2CCOCC2)cc1	-2	17
CC(C)N(CCNc1cc(NCc2cccnc2)ncn1)C(C)C	-14	-15
Cn1nnc(-c2ccc(Nc3nccc(-c4ccc5nc(C6CC6)[nH]c(=O)c5c4)n3)cc2)n1	-22	44*
Cc1[nH]ncc1-c1ccc2cnc(Nc3ccc(-n4cnc(N5CCOCC5)n4)cc3)nc2c1	-45	76*
CC(=O)c1cccc(-c2nc(Nc3ccccc3)c3ncn(C(C)C)c3n2)c1	-16	46*
Fc1cc(-c2ccnc(Nc3ccc(-n4ccnn4)cc3)n2)cc(N2CCOCC2)c1	7	-17
O=C(NCCN1CCCCC1)c1cccc(CN(C(=O)c2nc3ccc(-c4cn[nH]c4)cc3s2)C2CC2)c1	-2	9
CCOc1ccc(C(C)C)cc1S(=O)(=O)Nc1ccc(-c2ccc(OC)nn2)cc1	·	-11
SMILES	ASK1 inh	ULK1 inh
CCN1C(=O)NC2(CCN(CC(=O)Nc3ccc(F)cc3)CC2)C1=O	·	-7
CC(=O)Nc1ccc(Nc2nc(-c3cccc(N)c3)nc3c2ncn3-c2ccccc2)cc1	0	-18
Oc1cccc2c1CC=CC2	·	10
O=C1/C(=C\c2cccs2)N2CCC1CC2	·	10
C=C1c2cccc(O)c2C(O)=C2C(=O)[C@]3(O)C(O)=C(C(N)=O)C(=O)[C@@H](N(C)C)[C@@H]3[C@@H](O)[C@H]12	·	64*
O=C(/C=C/c1ccccc1)Nc1nc(CC(=O)NCc2ccc(F)cc2)cs1	·	57*
O=C(NC1CCC(Nc2ccc3[nH]ncc3c2)CC1)C(O)c1ccc(Br)cc1 (stereo not drawn)	-1	-8
O=C(N/N=C/c1cc(O)c(Br)cc1Br)c1cccnc1	·	10
COc1ccc(CC(=O)Nc2ncc3ccc(-c4cn[nH]c4)cc3c2Cl)cc1	1	83*
CC(C)n1cnc2c(Nc3ccc4c(c3)OCO4)nc(Nc3ccccc3)nc21	21	0
N#Cc1cc(-c2ccnc(Nc3ccc(N4CCC(O)CC4)cc3)n2)cc(N2CCOCC2)c1	32	-62
O=C1CCCN1CCCNc1nc(Nc2ccc(N3CCOCC3)cc2)nc2nc[nH]c12	3	54*
O=C(Nc1ccccc1F)C1CCCCC1	·	6
O=C1/C(=C/c2cccs2)CCC/C1=C\c1cccs1	·	82*
CC(=O)Nc1ccc(NC(=O)c2ccc(-c3c(C)nn(C)c3C)s2)cc1	-2	-5
CNS(=O)(=O)c1ccccc1Nc1cc(Nc2cc(-c3cncnc3)nc(C)n2)ncc1C(F)(F)F	14	73*
CC(=O)Nc1ccc(Nc2cc(Nc3ccncn3)nc(N)n2)cc1	4	5
CN(C)C(=O)c1cccnc1Nc1ccc2[nH]ncc2c1	-12	16
COc1ccc(-c2cc(NCc3ccccc3)nc(N)n2)cc1	10	-31
c1ccc(Oc2ccc(Nc3cc(-c4ccccc4)ncn3)cc2)cc1	-17	-25
